From PubChem BioAssay AID1159580 (chemical genetic matrix, 2015)
Out of some 5,500 compounds screened, about 2,000 (36%) were called active. Roughly 18% stayed inconclusive and do not appear here. No stated cut-off is given here; in the data, active means normalized growth mostly below about 0.91 (no sharp cut-off); inconclusive means no clear call, values can overlap the other calls; inactive means mostly above about 0.92. The list shows a part of the results.

Assay: chemical genetic growth profiling, strain panel (AID 1159580);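 further: tested at 20 µM; growth read once vehicle control cultures reached saturation at 30 °C; 1 = growth at the plate median or of vehicle wells; lower values mean less growth of the strain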
Conditions: growth OD
[1] = S. cerevisiae deletion strains, locus YDR150W, strain NUM1, active compounds read low
[2] = S. cerevisiae deletion strains, locus YGR078C, strain PAC10, active compounds read low
[3] = S. cerevisiae deletion strains, locus YHR030C, strain SLT2, active compounds read low
[4] = S. cerevisiae deletion strains, locus YJR075W, strain HOC1, active compounds read low
[5] = S. cerevisiae deletion strains, locus YMR263W, strain SAP30, active compounds read low
[6] = S. cerevisiae deletion strains, locus YNL128W, strain TEP1, active compounds read low
[7] = S. cerevisiae deletion strains, locus YNL153C, strain GIM3, active compounds read low
[8] = S. cerevisiae deletion strains, locus YPL241C, strain CIN2, active compounds read low
[9] = S. cerevisiae deletion strains, locus YAL040C, strain CLN3, active compounds read low
[10] = S. cerevisiae deletion strains, locus YCL061C, strain MRC1 (second series), active compounds read low
[11] = S. cerevisiae deletion strains, locus YDR363W, strain ESC2, active compounds read low
[12] = S. cerevisiae deletion strains, locus YER002W, strain NOP16, active compounds read low
[13] = S. cerevisiae deletion strains, locus YNL175C, strain NOP13, active compounds read low
[14] = S. cerevisiae deletion strains, locus YNL197C, strain WHI3, active compounds read low
[15] = S. cerevisiae deletion strains, locus YNL224C, strain SQS1, active compounds read low
[16] = S. cerevisiae deletion strains, locus YOR083W, strain WHI5 (second series), active compounds read low

Measured: normalized growth

COc1ccc(C=C2C(=O)NC(=S)NC2=O)cc1Br
inactive: S. cerevisiae deletion strains, locus YAL013W, strain DEP1, active compounds read low 1.02 | S. cerevisiae deletion strains, locus YBR229C, strain ROT2, active compounds read low 1.03 | S. cerevisiae deletion strains, locus YDL101C, strain DUN1, active compounds read low 1 | [1] 0.946 | S. cerevisiae deletion strains, locus YEL061C, strain CIN8, active compounds read low 0.992 | [2] 0.995 | [3] 1.01 | S. cerevisiae deletion strains, locus YHR087W, strain rtc3, active compounds read low 0.984 | S. cerevisiae deletion strains, locus YJR043C, strain POL32, active compounds read low 0.998 | [4] 1 | S. cerevisiae deletion strains, locus YLR039C, strain RIC1, active compounds read low 1.07 | S. cerevisiae deletion strains, locus YLR058C, strain SHM2 (second series), active compounds read low 1 | S. cerevisiae deletion strains, locus YLR085C, strain ARP6, active compounds read low 1.01 | S. cerevisiae deletion strains, locus YLR262C, strain YPT6, active compounds read low 1.06 | S. cerevisiae deletion strains, locus YML094W, strain GIM5, active compounds read low 1 | S. cerevisiae deletion strains, locus YMR219W, strain ESC1, active compounds read low 1.01 | [5] 0.928 | [6] 1 | [7] 0.965 | S. cerevisiae deletion strains, locus YNL298W, strain CLA4 (second series), active compounds read low 1 | S. cerevisiae deletion strains, locus YNL322C, strain KRE1, active compounds read low 1.01 | S. cerevisiae deletion strains, locus YNR030W, strain Alg12, active compounds read low 0.997 | S. cerevisiae deletion strains, locus YOL006C, strain TOP1, active compounds read low 1.01 | S. cerevisiae deletion strains, locus YPL055C, strain LGE1, active compounds read low 0.884 | [8] 1.02 | S. cerevisiae deletion strains, locus YPR135W, strain CTF4, active compounds read low 0.968 | S. cerevisiae strains, strain wild type, active compounds read low 1.01

O=C1Nc2ccc(I)cc2/C1=C/c1cc(Br)c(O)c(Br)c1
inactive: [9] 0.966 | [10] 0.995 | [1] 0.953 | [11] 0.942 | [12] 1.01 | [2] 0.919 | [4] 0.979 | [5] 0.991 | [13] 0.922 | [14] 0.97 | [15] 0.993
active: [7] 0.666 | [16] 0.665

CCO/C([O-])=N/c1c[n+](N2CCOCC2)no1
inactive: [9] 0.99 | [10] 0.99 | [11] 1.02 | [12] 1 | [5] 0.98 | S. cerevisiae deletion strains, locus YMR307W, strain GAS1, active compounds read low 0.996 | [6] 1.01 | [13] 1 | [14] 0.984 | [15] 1.01 | [16] 0.995 | [8] 0.968

NC(=O)c1ncn(C2O[C@H](CO)[C@@H](O)[C@H]2O)c1N (some centres not stated)
inactive: S. cerevisiae deletion strains, locus YAL021C, strain ccr4, active compounds read low 1.04 | S. cerevisiae deletion strains, locus YAL026C, strain drs2, active compounds read low 1.03 | S. cerevisiae deletion strains, locus YAL030W, strain snc1, active compounds read low 1.03 | S. cerevisiae deletion strains, locus YBL061C, strain skt5, active compounds read low 1.04 | S. cerevisiae deletion strains, locus YBR009C, strain hhf1, active compounds read low 1.07 | S. cerevisiae deletion strains, locus YBR023C, strain chs3, active compounds read low 1.02 | S. cerevisiae deletion strains, locus YBR171W, strain sec66, active compounds read low 1.05 | S. cerevisiae deletion strains, locus YBR231C, strain swc5, active compounds read low 1.04 | S. cerevisiae deletion strains, locus YBR279W, strain paf1, active compounds read low 1.02 | S. cerevisiae deletion strains, locus YCL011C, strain gbp2, active compounds read low 1.04 | S. cerevisiae deletion strains, locus YCL016C, strain dcc1, active compounds read low 1.03 | S. cerevisiae deletion strains, locus YCL061C, strain MRC1, active compounds read low 1.04 | S. cerevisiae deletion strains, locus YCL069W, strain vba3, active compounds read low 1.03 | S. cerevisiae deletion strains, locus YCR088W, strain abp1, active compounds read low 1.03 | S. cerevisiae deletion strains, locus YDL005C, strain med2, active compounds read low 1.04 | S. cerevisiae deletion strains, locus YDL040C, strain nat1, active compounds read low 1.03 | S. cerevisiae deletion strains, locus YDR001C, strain nth1, active compounds read low 1.03 | S. cerevisiae deletion strains, locus YDR069C, strain doa4, active compounds read low 1.03 | S. cerevisiae deletion strains, locus YDR137W, strain rgp1, active compounds read low 1.04 | S. cerevisiae deletion strains, locus YDR159W, strain sac3, active compounds read low 1.05 | S. cerevisiae deletion strains, locus YDR195W, strain ref2 1.02 | S. cerevisiae deletion strains, locus YDR297W, strain sur2, active compounds read low 1.03 | S. cerevisiae deletion strains, locus YDR334W, strain swr1, active compounds read low 1.04 | S. cerevisiae deletion strains, locus YDR335W, strain msn5, active compounds read low 1.03 | S. cerevisiae deletion strains, locus YDR392W, strain spt3, active compounds read low 1 | S. cerevisiae deletion strains, locus YEL003W, strain gim4, active compounds read low 1.03 | S. cerevisiae deletion strains, locus YEL037C, strain rad23, active compounds read low 1.03 | S. cerevisiae deletion strains, locus YEL061C, strain CIN8 (second series), active compounds read low 1.03 | S. cerevisiae deletion strains, locus YER015W, strain faa2, active compounds read low 1.04 | S. cerevisiae deletion strains, locus YER016W, strain bim1, active compounds read low 1.03 | S. cerevisiae deletion strains, locus YER111C, strain swi4, active compounds read low 1.04 | S. cerevisiae deletion strains, locus YER155C, strain BEM2 (second series), active compounds read low 1.06 | S. cerevisiae deletion strains, locus YFR010W, strain ubp6, active compounds read low 1.04 | S. cerevisiae deletion strains, locus YGL167C, strain pmr1, active compounds read low 1.04 | S. cerevisiae deletion strains, locus YGL173C, strain kem1, active compounds read low 1.04 | S. cerevisiae deletion strains, locus YGL227W, strain vid30, active compounds read low 1.04 | S. cerevisiae deletion strains, locus YGL240W, strain doc1, active compounds read low 1.06 | S. cerevisiae deletion strains, locus YGL253W, strain hxk2, active compounds read low 1.04 | S. cerevisiae deletion strains, locus YHR013C, strain ard1, active compounds read low 1.03 | S. cerevisiae deletion strains, locus YHR027C, strain rpn1, active compounds read low 1.03 | [3] 0.991 | S. cerevisiae deletion strains, locus YHR079C, strain IRE1, active compounds read low 1.01 | S. cerevisiae deletion strains, locus YHR142W, strain chs7, active compounds read low 1.02 | S. cerevisiae deletion strains, locus YJL092W, strain hpr5, active compounds read low 1.02 | S. cerevisiae deletion strains, locus YJL095W, strain BCK1 (second series), active compounds read low 1.03 | S. cerevisiae deletion strains, locus YJL095W, strain BCK1, active compounds read low 1.01 | S. cerevisiae deletion strains, locus YJL115W, strain asf1, active compounds read low 1.03 | S. cerevisiae deletion strains, locus YJL129C, strain trk1, active compounds read low 1.04 | S. cerevisiae deletion strains, locus YJL154C, strain vps35, active compounds read low 1.02 | S. cerevisiae deletion strains, locus YJL164C, strain tpk1, active compounds read low 1.02 | S. cerevisiae deletion strains, locus YJL166W, strain qcr8, active compounds read low 1.05 | S. cerevisiae deletion strains, locus YJL187C, strain SWE1, active compounds read low 1.03 | S. cerevisiae deletion strains, locus YJR066W, strain TOR1, active compounds read low 0.949 | S. cerevisiae deletion strains, locus YKL160W, strain elf1, active compounds read low 1.02 | S. cerevisiae deletion strains, locus YKR026C, strain gcn3, active compounds read low 1.03 | S. cerevisiae deletion strains, locus YKR091W, strain srl3, active compounds read low 1.03 | S. cerevisiae deletion strains, locus YLL001W, strain dnm1, active compounds read low 1.04 | S. cerevisiae deletion strains, locus YLL026W, active compounds read low 1.03 | S. cerevisiae deletion strains, locus YLL041C, strain sdh2, active compounds read low 1.04 | S. cerevisiae deletion strains, locus YLR027C, strain aat2, active compounds read low 1.03 | S. cerevisiae deletion strains, locus YLR113W, strain HOG1, active compounds read low 0.993 | S. cerevisiae deletion strains, locus YLR221C, strain rsa3, active compounds read low 1.03 | S. cerevisiae deletion strains, locus YLR258W, strain gsy2, active compounds read low 1.04 | S. cerevisiae deletion strains, locus YLR262C, strain YPT6 (second series), active compounds read low 1.05 | S. cerevisiae deletion strains, locus YLR320W, strain mms22, active compounds read low 1.05 | S. cerevisiae deletion strains, locus YLR342W, strain FKS1, active compounds read low 1.05 | S. cerevisiae deletion strains, locus YLR357W, strain rsc2, active compounds read low 1.08 | S. cerevisiae deletion strains, locus YLR370C, strain arc18, active compounds read low 1.05 | S. cerevisiae deletion strains, locus YLR384C, strain iki3, active compounds read low 1.04 | S. cerevisiae deletion strains, locus YML120C, strain ndi1, active compounds read low 1.01 | S. cerevisiae deletion strains, locus YMR058W, strain fet3, active compounds read low 1.03 | S. cerevisiae deletion strains, locus YMR125W, strain sto1, active compounds read low 1.04 | S. cerevisiae deletion strains, locus YMR129W, active compounds read low 1.03 | S. cerevisiae deletion strains, locus YMR205C, strain PFK2, active compounds read low 1.07 | S. cerevisiae deletion strains, locus YMR231W, strain pep5, active compounds read low 1.03 | S. cerevisiae deletion strains, locus YNL071W, strain lat1, active compounds read low 1.04 | S. cerevisiae deletion strains, locus YNL183C, strain NPR1, active compounds read low 0.965 | S. cerevisiae deletion strains, locus YNL209W, strain ssb2, active compounds read low 1.04 | S. cerevisiae deletion strains, locus YNL248C, strain rpa49, active compounds read low 1.03 | S. cerevisiae deletion strains, locus YNL322C, strain KRE1 (second series), active compounds read low 1.03 | S. cerevisiae deletion strains, locus YNR049C, strain mso1, active compounds read low 1.04 | S. cerevisiae deletion strains, locus YOR001W, strain rrp6, active compounds read low 1.02 | S. cerevisiae deletion strains, locus YOR070C, strain gyp1, active compounds read low 1.03 | S. cerevisiae deletion strains, locus YOR080W, strain dia2, active compounds read low 1.05 | S. cerevisiae deletion strains, locus YOR083W, strain WHI5, active compounds read low 1.02 | S. cerevisiae deletion strains, locus YOR106W, strain vam3, active compounds read low 1.03 | S. cerevisiae deletion strains, locus YOR231W, strain MKK1, active compounds read low 1.01 | S. cerevisiae deletion strains, locus YOR265W, strain rbl2, active compounds read low 1.04 | S. cerevisiae deletion strains, locus YOR270C, strain vph1, active compounds read low 1.05 | S. cerevisiae deletion strains, locus YOR290C, strain snf2, active compounds read low 0.974 | S. cerevisiae deletion strains, locus YPL051W, strain arl3, active compounds read low 1.01 | S. cerevisiae deletion strains, locus YPL078C, strain atp4, active compounds read low 1.03 | S. cerevisiae deletion strains, locus YPL106C, strain sse1, active compounds read low 1.08 | S. cerevisiae deletion strains, locus YPL240C, strain hsp82, active compounds read low 1.03 | S. cerevisiae deletion strains, locus YPL256C, strain CLN2, active compounds read low 0.982
